{"source": "PubChem BioAssay AID624173", "about": "(National Center for Advancing Translational Sciences (NCATS), 2012)", "note": "The whole screen tested about 410,000 compounds, of which about 490 (0.12%) were called active. Inconclusive results (about 1%) are left out. Only a selection was taken, and actives are over-represented in it overall. Unmarked numbers belong to inactive results. Calls come from the whole dose curve; as a rule, active = well fitted inhibition curve with a large enough effect; inconclusive = small, poorly fitted or top-dose-only effect; inactive = flat fitted curve, though single readings scatter. % is set by controls: 0 for no effect and ±100 for the full control effect; potency is the fitted concentration of half-maximal effect."}
{"biological_target": "pyruvate kinase (Trypanosoma brucei) (UniProt Q57TT1)", "test": "qHTS of Trypanosoma Brucei Inhibitors; note: nearly all actives have a fitted effect of over 50% in size", "conditions": "TbPYK enzyme, Kinase-Glo Plus ATP luminescence, 45 min; series mostly up to 76.8 µM; activity, negative = inhibition: at the top concentration", "from_the_text": "Members of the Trypanosomatidae family of parasitic protozoans cause a spectrum of diseases throughout the tropical and subtropical world. Sleeping sickness, caused by two subspecies of Trypanosoma brucei, is endemic to areas of sub-Saharan Africa, while Chagas' disease, a manifestation of Trypanosoma cruzi infection, is prevalent throughout Central and South America. In addition, many species of Leishmania are responsible for a range of cutaneous and visceral diseases, causing ulcers, destructive lesions and kalaazar, a lethal infection of the viscera. These diseases cause severe public health and economic burdens on populations that are often already caught in a tragic cycle of poverty, poor nutrition and disease. Collectively, parasites of the trypanosomatid family infect 30 million people worldwide (~500 million live in endemic areas), and account for ~130K deaths annually. Existing treatments have developed little in the past 50 years, and suffer from toxicity, poor efficacy and resistance; the goal of this project is to develop lead drugs that will be suitable for entry into pre-clinical trials.\nGlycolysis in axenically cultured T. cruzi, representing the intracellular pathogenic stage, is also essential for these parasites. {Engel, 1987} This project aims to discover and optimize selective inhibitors of the glycolytic enzyme pyruvate kinase (PYK) from Trypanosoma brucei, the parasite that causes sleeping sickness. […] Trypanosomatid PYKs show significant differences from their human counterparts including only 47-50% sequence identity and different allosteric and activation properties.{Callens, 1992} To this end, a qHTS was done against the MLSMR to discover inhibitors.\nNIH Molecular Libraries Probe Production Network [MLPCN]\nNIH Chemical Genomics Center [NCGC]\nPI Name: Malcolm Walkinshaw, University of Edinburgh\n2 uL of TbPYK/substrate buffer (columns 1-3, 5-48) are dispensed into Greiner white solid bottom 1536-well assay plates; column 4 receives only TEA buffer as 0x TbPYK controls. Compounds are then transferred via Kalypsys pin tool equipped with 1536-pin array (10 nL slotted pins, V&P Scientific, San Diego, CA). Following addition of compound, 2 uL of ADP (130 uM final concentration, all columns) is added to initiate the reaction. The plates are then incubated at room temperature for 45 minutes. Kinase-Glo Plus reagent is added (3 uL) and plates incubated for 10 minutes, before being transferred to a ViewLux high-throughput CCD imager (PerkinElmer) wherein single end-point measurements of luminescence are acquired using a clear filter. All reagents are diluted in an assay buffer consisting of 50 mM TEA (pH 7.2), 100 mM KCl, 10 mM MgCl2, 0.05% BSA and 0.01% Tween-20.\nAll screening operations will be performed on a fully integrated robotic system (Kalypsys, San Diego, CA) containing one RX-130 and two RX-90 anthropomorphic robotic arms (Staeubli, Duncan, SC). Library plates will be screened starting from the lowest and proceeding to the highest concentration. Vehicle-only plates, with DMSO being pin-transferred to columns 5-48, will be inserted uniformly at the beginning and the end of each library in order to monitor and record any shifts in the background, which can be affected by reagent dispensers or loss in enzyme activity over time. Screening data will be corrected, normalized, and concentration-effect relationships will be derived by using publicly-available curve fitting algorithms developed in-house (http://ncgc.nih.gov/pub/openhts)."}
{"smiles": "COc1ccc(-n2c(-c3ccc(OC)c(OC)c3)n[nH]c2=S)cc1", "Potency": "3.98 µM (active)"}
{"smiles": "Cc1ccnc(-n2sc3ccccc3c2=O)n1", "Potency": "20 µM (active)"}
{"smiles": "Nc1ccccc1SC(C[N+](=O)[O-])c1ccccc1", "note": "(configuration not stated)", "Potency": "12.6 µM (active)"}
{"smiles": "CC(C)CC1C(=O)N2CCCC2C2(O)OC(NC(=O)C3CC4c5cccc6[nH]cc(c56)CC4N(C)C3)(C(C)C)C(=O)N12", "note": "(configuration not stated)", "activity, negative = inhibition": "1.74% (inactive)"}
{"smiles": "COCCn1c(=O)c(CCc2ccccc2)nc2cnc(N3CCNCC3)nc21", "activity, negative = inhibition": "-7.17% (inactive)"}
{"smiles": "COc1ncc2nc(-c3ccc(Cl)cc3)c(=O)n(-c3ccccc3)c2n1", "activity, negative = inhibition": "1.82% (inactive)"}
{"smiles": "C[C@]12CC[C@@H]3c4ccc(O)cc4C[C@@H](CCCCCCCCCS(=O)CCCC(F)(F)C(F)(F)F)C3[C@@H]1CC[C@@H]2O", "note": "(some centres not stated)", "activity, negative = inhibition": "-5.87% (inactive)"}
{"smiles": "Clc1ccc(-c2nc3sccn3c2C=NOCc2ccc(Cl)c(Cl)c2)cc1", "activity, negative = inhibition": "2.15% (inactive)"}
{"smiles": "Cc1ccc(NC(=O)Cn2c(=O)n(-c3ccccc3)c(=O)c3c4c(sc32)CCCC4)cc1", "activity, negative = inhibition": "8.83% (inactive)"}
{"smiles": "CCNc1ncc2ncc(=O)n(CCc3ccccc3)c2n1", "activity, negative = inhibition": "0% (inactive)"}
{"smiles": "C[N+](C)(CCOc1ccccc1)Cc1cccs1", "note": "(tested in a mixture with another compound)", "activity, negative = inhibition": "3.32% (inactive)"}
{"smiles": "COCC(=O)N1CCC2(CCCN(c3ccccc3)C2)CC1", "activity, negative = inhibition": "-0.308% (inactive)"}
{"smiles": "COc1ccnc(C[S@@](=O)[C@@H]2Nc3ccc(OC(F)F)cc3N2)c1OC", "activity, negative = inhibition": "-17.7% (inactive)"}
{"smiles": "Cc1cccc(C)c1NC(=O)NC1=CCCN1C", "activity, negative = inhibition": "8.65% (inactive)"}
{"smiles": "COc1cc([C@@H]2c3cc4c(cc3[C@@H](O[C@@H]3O[C@@H]5CO[C@@H](C)O[C@H]5[C@H](O)[C@H]3O)[C@H]3COC(=O)[C@H]23)OCO4)cc(OC)c1OP(=O)(O)O", "activity, negative = inhibition": "4.69% (inactive)"}
{"smiles": "O=C(Nc1cccc(F)c1)N1CC2(CCN(C(=O)c3csnn3)CC2)C1", "activity, negative = inhibition": "0.268% (inactive)"}
{"smiles": "CC(=O)N1CCC2(CCCN(Cc3ccccc3)C2)CC1", "activity, negative = inhibition": "0% (inactive)"}
{"smiles": "O=S(O)CNc1ccc(S(=O)(=O)c2ccc(NCS(=O)O)cc2)cc1", "activity, negative = inhibition": "9.07% (inactive)"}
{"smiles": "CCOC(=O)Cc1cccc(-c2cc(CCCCCCc3ccc(O[C@H]4O[C@H](COC(C)=O)[C@@H](OC(C)=O)[C@H](OC(C)=O)[C@@H]4OC(C)=O)c(-c4cccc(CC(=O)OCC)c4)c3)ccc2O[C@H]2O[C@H](COC(C)=O)[C@@H](OC(C)=O)[C@H](OC(C)=O)[C@@H]2OC(C)=O)c1", "activity, negative = inhibition": "0.402% (inactive)"}
{"smiles": "CO/N=C(\\C(=O)N[C@@H]1C(=O)N2C(C(=O)O)=C(Cn3nnc(C)n3)CS[C@H]12)c1csc(N)n1", "activity, negative = inhibition": "-4.72% (inactive)"}
{"smiles": "NNc1nnc(Cc2ccncc2)c2ccccc12", "activity, negative = inhibition": "5.32% (inactive)"}
{"smiles": "CC(C)Cn1c(=O)c2ccccc2n2c(-c3cccc(Cl)c3)nnc12", "activity, negative = inhibition": "-6.77% (inactive)"}
{"smiles": "COCCn1c(=O)c(-c2ccc(OC)cc2)nc2cnc(Oc3cccc(Cl)c3)nc21", "activity, negative = inhibition": "2.75% (inactive)"}
{"smiles": "CC(C)=CCN1CC[C@@]2(C)c3cc(O)ccc3C[C@H]1[C@@H]2C", "activity, negative = inhibition": "-3.79% [at 157 µM] (inactive)"}
{"smiles": "CCCc1c2oc(C(=O)O)cc(=O)c2cc2c(=O)cc(C(=O)O)n(CC)c12", "activity, negative = inhibition": "-3.87% (inactive)"}
{"smiles": "O=C1C(c2[nH]c3ccccc3c2O)=Nc2ccccc21", "activity, negative = inhibition": "3.08% (inactive)"}
{"smiles": "COc1ccc(C(=O)N2CCC3(CCCN(C(c4ccccc4)c4ccccc4)C3)CC2)cc1", "activity, negative = inhibition": "-16.4% (inactive)"}
{"smiles": "COc1ccc(Cn2ccn(CC(=O)Nc3cc(C)ccc3C)c(=O)c2=O)cc1", "activity, negative = inhibition": "2.7% (inactive)"}
{"smiles": "CC1(C)OC2CO[C@]3(COS(N)(=O)=O)OC(C)(C)OC3C2O1", "note": "(some centres not stated)", "activity, negative = inhibition": "-0.562% (inactive)"}
{"smiles": "Cc1ccc(-c2ncc(Cl)cc2-c2ccc(S(C)(=O)=O)cc2)cn1", "activity, negative = inhibition": "-10.3% (inactive)"}
{"smiles": "O=c1c(-c2cc(F)cc(F)c2)nc2cnc(Oc3ccccc3)nc2n1C[C@H]1CCCO1", "activity, negative = inhibition": "-5.6% (inactive)"}
{"smiles": "COc1cc2c(cc1OC)CC(=O)N(CCCN(C)C[C@H]1Cc3cc(OC)c(OC)cc31)CC2", "activity, negative = inhibition": "5.47% (inactive)"}
{"smiles": "COc1ccc(S(=O)(=O)NCC(c2ccc(N(C)C)cc2)N2CCCC2)cc1", "note": "(configuration not stated)", "activity, negative = inhibition": "-3.6% (inactive)"}
{"smiles": "CN1CC(O)c2cc(N=NC(N)=O)c(O)cc21", "note": "(configuration not stated)", "activity, negative = inhibition": "-5.31% (inactive)"}
{"smiles": "O=C(c1ccncc1)N1CCC2(CCN(Cc3cc(C(F)(F)F)cc(C(F)(F)F)c3)CC2)CC1", "activity, negative = inhibition": "0% (inactive)"}
{"smiles": "Cc1nc2cnc(N3CCNCC3)nc2n(Cc2ccc(F)cc2)c1=O", "activity, negative = inhibition": "-7.19% (inactive)"}
{"smiles": "CO[C@]12CC[C@@]3(C[C@@H]1[C@](C)(O)C(C)(C)C)[C@@H]1Cc4ccc(O)c5c4[C@@]3(CCN1CC1CC1)[C@H]2O5", "activity, negative = inhibition": "3.11% [at 157 µM] (inactive)"}
{"smiles": "O=C(O)[C@@H](S)[C@H](S)C(=O)O", "activity, negative = inhibition": "-28.4% (inactive)"}
{"smiles": "O=c1c(-c2cccs2)nc2cnc(Oc3ccccc3)nc2n1-c1ccccc1", "activity, negative = inhibition": "6.09% (inactive)"}
{"smiles": "CCCC[C@H]1C(=O)N(c2ccccc2)N(c2ccc(O)cc2)C1=O", "activity, negative = inhibition": "-5.82% [at 33.2 µM] (inactive)"}
{"smiles": "CC(=O)OCC(=O)[C@@]1(O)CC[C@@H]2[C@H]3CCC4=CC(=O)C=C[C@]4(C)[C@]3(F)[C@@H](O)C[C@@]21C", "activity, negative = inhibition": "1.21% [at 33.2 µM] (inactive)"}
{"smiles": "CO[C@H]1C[C@@H](O[C@@H]2[C@@H](C)O[C@@H](O[C@@H]3/C(C)=C/CC4C[C@@H](C[C@]5(C=C[C@@H](C)[C@H](C6CCCCC6)O5)O4)OC(=O)[C@@H]4C=C(C)[C@@H](O)[C@H]5OC/C(=C\\C=C\\[C@@H]3C)[C@]54O)C[C@H]2OC)O[C@@H](C)[C@@H]1O", "activity, negative = inhibition": "19.1% (inactive)"}
{"smiles": "FC(F)(F)C1CCCN(c2nsc3ccccc23)C1", "note": "(configuration not stated)", "Potency": "6.31 µM (active)"}
{"smiles": "CC(C)NC(=O)N1CCCC2(CCN(C(=O)c3cccn3C)CC2)C1", "activity, negative = inhibition": "-0.138% (inactive)"}
{"smiles": "CCC(C)C(N)C1=NC(C(=O)NC(CC(C)C)C(=O)NC(CCC(=O)O)C(=O)NC(C(=O)NCCCCC2NC(=O)C(CC(N)=O)NC(=O)C(CC(=O)O)NC(=O)C(Cc3cnc[nH]3)NC(=O)C(Cc3ccccc3)NC(=O)C(C(C)CC)NC(=O)C(CCCN)NC2=O)C(C)CC)CS1", "note": "(configuration not stated)", "activity, negative = inhibition": "0% (inactive)"}
{"smiles": "O=C(O)CCC(=O)O", "activity, negative = inhibition": "-2.93% (inactive)"}
{"smiles": "COc1ccc(C(=O)N2CCC3(CC2)CCN(c2ccccn2)CC3)cc1", "activity, negative = inhibition": "6.06% (inactive)"}
